Assay results from the supplement of paper PMC6555819.

Tests used:
Assay in all cases: PBM binding z-score (relative to random genomic background probes); higher = stronger binding; sequences stand for … in GC…GCGATTGACAGCGTAGAATGAAGG
[1] = system: RARb homodimer (NR concentration 270 nM)
Outline: (§1)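 The probes on custom Agilent 4×180K protein-binding microarrays were double-stranded, with 34-nt variable regions bearing direct-repeat seeds, single-nucleotide variants, half-site ablations and random human genomic background sequences. Incubation lasted 1 h with ligand-free nuclear receptor dimers in PBS pH 7.4, 2% milk, 0.02% Triton X-100, 1 mM DTT, 0.2 mg/mL BSA and 0.4 mg/ml salmon testes DNA. Antibodies against each partner (one per run) detected bound dimers, and fluorescence scans were regression-normalized. Binding z-scores take the random background probes as reference.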

[2] = system: RARg:RXRa (NR concentration 270 nM, RXRa partner concentration 90 nM)
Outline: as §1

[3] = system: RARg homodimer (NR concentration 270 nM)
Outline: as §1

[4] = system: RXRa DBDmut IVT, anti-RXR (DBD mutation: RXRa K156A/R161A, NR concentration 90 nM)
Outline: as §1

[5] = system: RXRa homodimer (NR concentration 180 nM)
Outline: as §1

[6] = system: THRa:RXRa (NR concentration 90 nM, RXRa partner concentration 90 nM)
Outline: as §1

[7] = system: THRa homodimer (NR concentration 90 nM)
Outline: as §1

[8] = system: VDR homodimer (NR concentration 270 nM)
Outline: as §1

Row | Sequence | PBM binding z-score [1] | PBM binding z-score [2] | PBM binding z-score [3] | PBM binding z-score [4] | PBM binding z-score [5] | PBM binding z-score [6] | PBM binding z-score [7] | PBM binding z-score [8]
1 | GGAACGAGGGCATTCGAGTTGAAAGCATGGCGAT | 0.677 | 1.02 | 1.19 | 3.05 | 1.12 | 3.9 | -0.523 | 3.1
2 | CCTATCAGGCCAGGGTCACTCAAGCATTTCGCTT | 2.88 | 3.19 | 2.62 | 0.325 | 3.65 | 3.19 | 1.36 | 1.33
3 | GCATAGAGGTAATACAAGGTGAAAGTCCGATTGT | 1.08 | 0.816 | 0.537 | 0.392 | 0.977 | 4.44 | 0.985 | 0.216
4 | ACTAGTTAGTCAGCTGAGGTCACACACAATTCGG | 4.4 | 3.65 | 3.31 | 1.91 | 4.01 | 4.76 | 5.46 | 3.81
5 | TCTCGGAGGACATGAAAGGTCAGAGCTCGACATC | 4.53 | 4.22 | 4.21 | 1.18 | 3.67 | 3.34 | 0.586 | 0.768
6 | AGTTAAAGTTCATCTAGGTAACGTAAGATATGCT | 3.84 | 5.06 | 5.65 | 4.63 | 4.14 | 3.21 | 0.583 | 5.32
7 | CCAGACAGGTGAGAGGGTAACTCAGCCTCGATTA | 1.02 | 0.576 | 0.626 | -0.231 | 0.666 | 0.388 | 0.0769 | 0.287
8 | CAGCCTAGGTCAGGGCCAGTAAAGGAGGAACGTT | 2.33 | 2.7 | 3.44 | -0.0941 | 1.55 | 1.86 | 0.361 | -0.267
9 | CGTCCAAGGTCAATGGTAGGTCAGTGAAAGCATT | 5.21 | 7.79 | 6.78 | 3.44 | 5.41 | 4.33 | 2.72 | 2.73
10 | GCAGACACGTGAAACGCAGGTAACTCAGGGTGGC | -0.78 | -0.43 | -0.333 | -0.425 | -0.324 | 0.299 | -0.673 | -0.988
11 | AGAACGAGGGCAATGAGTTGATACCACGGGTGGC | 0.985 | 1.02 | 1.7 | 2.06 | 0.987 | 0.993 | -0.484 | 3.27
12 | CAAACTAGGTCACCGGAAGGTCGAAGTCCGCATG | 4.74 | 6.69 | 6 | 1.66 | 4.65 | 4.04 | 2.22 | 1.97
13 | TTACCAAGGTGAAATGTCGTTGATGCACGCCTTG | 0.644 | 0.864 | 0.648 | 0.115 | 1.16 | 1.82 | 0.71 | -0.183
14 | GGAACGAGGGCAAAGTTTATAGCATCTGTCGACG | 1.8 | 2.31 | 2.04 | 2.61 | 2.22 | 1.63 | -0.279 | 2.22
15 | TAACCTAGGTCATTGGGCCAGTATAGTACGCATC | 3.46 | 4.58 | 4.75 | 2.44 | 3.95 | 3.19 | 1.52 | 2.14
16 | CCTACTAGGCCAAAGGTCATTGATTCCAATGCTC | 4.84 | 6.22 | 5.49 | 2.06 | 6.88 | 3.67 | 1.45 | 2.65
17 | CCGACTGGGGCAGAAAGGGTACCATACCATCCGG | 0.624 | 0.0836 | 0.273 | -1.36 | 0.143 | -0.36 | -0.53 | -0.349
18 | GCTCGGAGGACAAGTTCAGAGCTTTGTCCGTAGA | 1.38 | 0.89 | 1.25 | 1.73 | 0.198 | 1.27 | -0.148 | 1.89
19 | CTCGAAAGGTCGTGCTCAGGTGAGTCTACCAAAC | 2.6 | 5.27 | 3.98 | 2.42 | 4.89 | 4.01 | 0.948 | 1.03
20 | TCTAGTTTGTCACGGAGGTCACACACGACGGGTA | 4.23 | 4.3 | 4.16 | 1.65 | 4.54 | 3.6 | 2.96 | 3.15
21 | GCTAGCAGGCCACTTGGGTCACTCAATGACGGGC | 2.08 | 1.11 | 1.41 | -0.454 | 0.892 | 1.67 | 0.36 | 0.24
22 | TCATATAGTTAAACAGGTGAAAGTCCGTAAGTTA | 0.84 | 0.464 | 0.347 | 1.57 | 1.04 | 0.679 | 0.485 | 0.667
23 | TAGCCTAGGTCAATGGGCCAGTATAGTACGCATC | 3.07 | 3.64 | 4.52 | 0.537 | 2.12 | 2.16 | 0.256 | 0.391
24 | TTACCAAGGTGAAAGGCCGTTGATGCACGCCTTG | 1.1 | 0.963 | 0.384 | -0.3 | 1.3 | 1.45 | 0.31 | -0.0991
25 | TGCATGAGGTTATAAGATCAGGGAACGTTGCAAA | 0.168 | 1.64 | 1.08 | 1.32 | 1.84 | 1.93 | 0.273 | 0.679
26 | ATCTCTAGGTAAGACTCAGTCCAGTGAAGAACGC | 0.112 | 0.208 | 0.132 | 0.459 | 0.144 | 0.31 | 0.282 | 0.336
27 | CGTCCAAGGTCATCAGGTCAGTGAAAGCGACGTG | 5.08 | 6.56 | 6.99 | 4.23 | 6.63 | 4.34 | 3.86 | 3.8
28 | TCATTTAGGTAAAAGGTGAAAGTCGGTGTGGTAA | 1.9 | 1.81 | 1.04 | 1.68 | 2.47 | 2.14 | 0.844 | 0.375
